# Data: paper PMC5540273 (PLoS ONE, 2017)
# Like-named read-outs stand apart in the source and are kept apart here.
# Columns and labels:
# VRK2 = conditions: concentration: 1 μM, replicates: in singlicate; n = 1
# WEE1 = conditions: concentration: 1 μM, replicates: in singlicate; n = 1
# WEE2 = conditions: concentration: 1 μM, replicates: in singlicate; n = 1
# WNK1 = conditions: concentration: 1 μM, replicates: in singlicate; n = 1
# WNK2 = conditions: concentration: 1 μM, replicates: in singlicate; n = 1
# WNK3 = conditions: concentration: 1 μM, replicates: in singlicate; n = 1
# WNK4 = conditions: concentration: 1 μM, replicates: in singlicate; n = 1
# YANK1 = tested on: T1, YANK1; conditions: concentration: 1 μM, replicates: in singlicate; n = 1
# T1 construct: gene STK32A
# YANK2 = tested on: T2, YANK2; conditions: concentration: 1 μM, replicates: in singlicate; n = 1
# T2 construct: gene STK32B
# YANK3 = tested on: T3, YANK3; conditions: concentration: 1 μM, replicates: in singlicate; n = 1
# T3 construct: gene STK32C
# YES = tested on: T4, YES; conditions: concentration: 1 μM, replicates: in singlicate; n = 1
# T4 construct: gene YES1
# YSK1 = tested on: T5, YSK1; conditions: concentration: 1 μM, replicates: in singlicate; n = 1
# T5 construct: gene STK25
# YSK4 = tested on: T6, YSK4; conditions: concentration: 1 μM, replicates: in singlicate; n = 1
# T6 construct: gene MAP3K19
# ZAK = conditions: concentration: 1 μM, replicates: in singlicate; n = 1
# ZAP70 = conditions: concentration: 1 μM, replicates: in singlicate; n = 1
# p38-alpha = tested on: T7, p38-alpha; conditions: n = 1
# T7 construct: gene MAPK14
# p38-beta = tested on: T8, p38-beta; conditions: concentration: 1 μM, replicates: in singlicate; n = 1
# T8 construct: gene MAPK11
# p38-delta = conditions: concentration: 1 μM, replicates: in singlicate; n = 1
# p38-gamma = tested on: T9, p38-gamma; conditions: concentration: 1 μM, replicates: in singlicate; n = 1
# T9 construct: gene MAPK12
# [1] = concentration: 1 μM, replicates: in singlicate
# 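Also: KINOMEscan kinase panel screen.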
SMILES,%Inh (VRK2) [%],%Inh (WEE1) [%],%Inh (WEE2) [%],%Inh (WNK1) [%],%Inh (WNK2) [%],%Inh (WNK3) [%],%Inh (WNK4) [%],%Inh (YANK1) [%],%Inh (YANK2) [%],%Inh (YANK3) [%],%Inh (YES) [%],%Inh (YSK1) [%],%Inh (YSK4) [%],%Inh (ZAK) [%],%Inh (ZAP70) [%],%Inh (p38-alpha; [1]) [%],%Inh (p38-beta) [%],%Inh (p38-delta) [%],%Inh (p38-gamma) [%],%Inh (p38-alpha; 1 µM) [%]
CC(C)(C)c1ccc(C(=O)Nc2cn3cc(Cl)ccc3n2)cc1,0,0,0,0,0,0,0,0,0,3,0,0,5,0,4,0,0,39,10,–
Nc1nc(-c2nccs2)c(-c2ccnc3ccccc23)s1 [GW693542],0,22,9,20,28,35,28,9,3,0,17,10,28,39,0,0,0,22,30,–
COc1ccccc1-c1ccc2c(NC(=O)C3CC3)n[nH]c2n1 [SB-711239],21,8,5,7,0,37,0,15,0,20,0,0,0,0,13,26,9,6,2,–
Cl.O=C(Nc1cccc(-c2nn3ncccc3c2-c2ccnc(Nc3cccnc3)n2)c1)c1c(F)cccc1F [GSK312879],10,0,0,13,7,10,0,7,10,32,73,0,32,28,0,3,6,24,0,–
CC1=C(C(=O)Nc2cc3cn[nH]c3cc2F)C(c2ccc(C(F)(F)F)cc2)CC(=O)N1 (centres unmarked) [GSK429286],0,12,20,20,61,3,0,8,0,24,17,0,9,9,0,0,0,21,0,–
COc1ccc(Nc2nccc(NCCNC(=O)Nc3ccccc3F)n2)cc1 [GSK1379901],0,13,0,11,0,29,37,0,0,0,23,0,45,37,5,20,0,38,10,–
COc1ccccc1CNC(=O)c1cc(C(=O)c2ccccc2C)c[nH]1 [GSK364507],0,9,12,10,12,25,32,10,0,23,16,0,28,24,13,–,0,39,0,93.3
CS(=O)(=O)c1ccc(-c2nc3n(c2-c2ccncc2)CCC3)cc1 [SKF-105942],12,0,10,0,0,0,29,0,0,100,33,5,1,0,0,0,0,31,14,–
O=C(Nc1n[nH]c2nc(-c3nccs3)c(Br)cc12)C1CCCC1 [SB-742609],34,0,1,10,0,19,0,4,0,28,10,5,62,9,0,0,0,47,0,–
COc1cc2ncnc(Nc3ccc4nc(-c5ccccc5)[nH]c4c3)c2cc1OC.Cl [GW282450],0,0,0,10,16,6,0,2,0,9,5,6,35,0,0,1,0,36,0,–
Cl.Oc1ccc(-c2nc(-c3ccccc3)[nH]c2-c2ccncc2)cc1 [SB-428218],64,64,8,0,0,0,60,8,0,21,17,4,13,10,0,63,0,43,0,–
